# Measurements reported in PubChem BioAssay AID504652 (National Center for Advancing Translational Sciences (NCATS), 2011).
# “And” between values parts separate entries of the source, which are not always exact repeats. Equal values may be shown once. Screen size: about 360,000 compounds; about 11,000 (3.1%) were called active. No stated cut-off is given here; in the data, active means activity change below about -30%; inactive means the rest. The list comes from a sample in which actives are over-represented; it also holds similar structures and randomly drawn compounds. Some compounds were tested as several samples or in several runs, with calls that do not always agree.
# Molecular target: D(1A) dopamine receptor (Homo sapiens) (UniProt P21728)
# Sequence (P21728 whole entry, looked up): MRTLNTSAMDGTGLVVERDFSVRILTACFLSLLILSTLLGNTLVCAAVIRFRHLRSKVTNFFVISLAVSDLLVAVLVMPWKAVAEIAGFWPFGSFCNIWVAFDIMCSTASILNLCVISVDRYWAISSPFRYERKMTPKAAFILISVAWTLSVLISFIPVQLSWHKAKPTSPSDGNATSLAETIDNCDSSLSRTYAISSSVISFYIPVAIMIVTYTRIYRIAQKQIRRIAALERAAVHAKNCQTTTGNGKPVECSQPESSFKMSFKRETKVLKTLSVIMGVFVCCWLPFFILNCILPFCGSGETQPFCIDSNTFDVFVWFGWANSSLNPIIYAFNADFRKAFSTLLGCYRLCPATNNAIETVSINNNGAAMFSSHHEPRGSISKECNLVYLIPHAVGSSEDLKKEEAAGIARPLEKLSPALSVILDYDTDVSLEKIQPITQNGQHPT
# Experiment: Antagonist of Human D 1 Dopamine Receptor: qHTS
# Settings: HEK293 TREx D1 cells, calcium flux, dopamine EC80; at 10 µM; stronger effect = lower value
# Method in brief: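 Cells carrying a force-coupled, tetracycline-inducible human D1 receptor report calcium flux. Each well gets a 10 s baseline, compound with 180 s monitoring, then an EC80 dopamine stimulus with a second 180 s kinetic read.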
# On the % scale 0 is the no-effect control and ±100 the full control effect.
row,SMILES,"activity change, negative = inhibition"
1,CC1CCC(NC(=O)CNC(=O)c2ccc3ccccc3c2)CC1 (stereo unspecified),-16.3% (inactive)
2,Cn1c(CNC(=O)c2ccccc2F)nnc1SCc1ccc(F)cc1,26.9% (inactive)
3,CC(C)c1ccc(NC(=O)c2ccc3c(O)c(S(=O)(=O)c4ccccc4)c(=O)[nH]c3c2)cc1,-2.13% (inactive)
4,O=C(c1cccs1)c1cn(CCOc2ccc(Cl)cc2)c2ccccc12,-2.17% (inactive)
5,COc1ccc(N2CCN(C(=O)c3ccc(N4CCCCS4(=O)=O)cc3)CC2)cc1,-28.7% (inactive)
6,O=C(Cn1cnc2c(cnn2-c2ccc(F)cc2)c1=O)NCCc1ccccc1,-6.16% (inactive)
7,Cc1ccccc1C(=O)Nc1sc2c(c1C(=O)N1CCC(C)CC1)CCCC2,5.36% (inactive)
8,Cn1c(=O)c(=O)n(C)c2cc(S(=O)(=O)NCCc3ccccc3)ccc21,-4.68% (inactive)
9,COc1ccccc1Nc1nc(N)nc(N)c1S(=O)(=O)c1ccccc1,3.62% (inactive)
10,O=C(Nc1ccccc1)C1CCN(C(=O)c2ccc(Br)cc2)CC1,-21.4% (inactive)
11,Cc1ccc(NC(=O)CCCn2c(=O)c3cccn3c3ccccc32)cc1Cl,-14.3% (inactive)
12,O=C(Cn1c(=O)n(-c2ccc(F)cc2)c(=O)c2sccc21)Nc1cccc(C(F)(F)F)c1,10.9% (inactive)
13,CC(=O)c1cc(C#N)c(N2CC(C)OC(C)C2)nc1C (stereo unspecified),-0.422% (inactive)
14,S=C(NCCc1ccccc1)NCC1CCCO1 (stereo unspecified),5.26% (inactive)
15,CCCCN(CC)C(=O)c1c[nH]c2ccc(S(=O)(=O)Nc3cccc(OC)c3)cc2c1=O,16.9% (inactive)
16,Cc1ccc(C)c(N2CCN(C(=O)CCc3c(C)nc4c(c3C)c(=O)n(C)c(=O)n4C)CC2)c1,7.99% (inactive)
17,COC(=O)[C@H](CC(C)C)NC(=O)N1CCCCC1C (stereo partly specified),-78.1% (active)
18,COc1ccc(-c2cc(-c3nc(-c4cc(OC)c(OC)c(OC)c4)no3)[nH]n2)c(OC)c1,27% (inactive)
19,Cc1ccc(CN2CCC(CNC(=O)c3cnn(-c4ccc(C)cc4)c3C3CCN(C(=O)OC(C)(C)C)CC3)CC2)cc1,1.49% (inactive)

row,SMILES,"activity change, negative = inhibition"
1,CCn1c(C)c(C)c2cc(C(=O)N3CCN(c4cccc(C)c4C)CC3)ccc21,25% (inactive) and -43.2% (active)
2,COc1cc(NC(=O)c2cc3ccc4cccnc4c3[nH]2)cc(OC)c1OC,-1.04% (inactive)
3,COc1ccc(NC(=O)c2c(C)oc3c2CCCC3)cc1,-45.1% (active)
4,Cc1ccccc1C(=O)OC1OC(=O)C(Cl)=C1Nc1ccccc1 (stereo unspecified),-22.8% (inactive)
5,COc1cccc(NC(C)=[N+](C)CCNS(=O)(=O)c2ccc(Cl)cc2)c1,-6.9% (inactive)
6,CCN(CC)C(=O)CCC(=O)Nc1ccc(C(=O)OC)cc1,-2.84% (inactive)
7,Cc1cccc(OCC(=O)NC2CC(C)(C)NC(C)(C)C2)c1,0.221% (inactive)
8,CCOC(=O)c1cn(CC)c2cc(F)c(F)cc2c1=O,-74.1% (active)
9,CC1CN(C(=O)N2CCC(C(=O)NCc3cccs3)CC2)c2ccccc2O1 (stereo unspecified),-3.92% (inactive)
10,Cc1cc(Cl)c(S(=O)(=O)Nc2ccc3c(c2)OCCO3)cc1OCC(N)=O,-35.2% (active)
11,CCOC(=O)c1ccc2c(c1)N(Cc1cccc(OC)c1)C(=O)c1ccccc1S2(=O)=O,4.54% (inactive)
12,Cc1ccc(C(=O)Nc2cc3c(cc2N2CCCC2)n(C)c(=O)c(=O)n3C)cc1,16% (inactive)
13,COc1ccc(/C=C/c2noc(-c3ccccc3O)n2)cc1OC,4.82% (inactive)
14,CCN(CC)S(=O)(=O)c1ccc(NC(=O)c2cnc(C)cn2)cc1,5.26% (inactive)
15,CCOc1ccc(Nc2nc3c(S(=O)(=O)c4cccc(Cl)c4)nnn3c3ccsc23)cc1,-38.1% (active)
16,COc1ccc(CNc2ccc3c(c2)CCC3)cc1OC,9.59% (inactive)
17,CC1=NN(C(=O)CCCc2ccccc2)C(O)(C(F)(F)F)C1 (stereo unspecified),-32.5% (active)
18,CCOCCCNC(=O)c1c(NC(=O)Cc2coc3c(C)c(C)ccc23)sc2c1CCC2,11.9% (inactive)
19,Cc1ccccc1CS(=O)(=O)CC1Nc2ccc(C(=O)NCc3ccc(Cl)cc3)cc2NC1=O (stereo unspecified),-8.08% (inactive)

row,SMILES,"activity change, negative = inhibition"
1,NC(=O)NC(=O)C(OC(=O)CCNS(=O)(=O)c1ccccc1)c1ccccc1 (stereo unspecified),-53% (active)
2,COc1ccc(C)cc1S(=O)(=O)Nc1cc2c3c(c1)CCC(=O)N3CCC2,-35% (active)
3,COc1ccc(C(=O)COC(=O)c2ccc3ccccc3n2)cc1,-5.41% (inactive)
4,CCOC(=O)CN(C)Cc1c[nH]c2ccccc12,0.896% (inactive)
5,O=[N+]([O-])c1cccc(S(=O)(=O)NCc2ccccn2)c1,8.53% (inactive)
6,COc1cccc(N2C(=O)CN(Cc3ccccc3)C2=S)c1,1.81% (inactive)
7,CCOc1ccccc1N(CC)C(=O)c1cc2ccc3cccnc3c2[nH]1,15.7% (inactive)
8,C/C(=C\C(=O)c1ccccc1)Nc1cccc(O)c1,-30.1% (active)
9,O=C1OC(OC(=O)c2ccccc2Br)C(N2CCOCC2)=C1Cl (stereo unspecified),6.42% (inactive)
10,COc1cc(NC(=O)c2nn(-c3ccc(C)cc3)c(=O)c3c2c2ccccc2n3C)cc(OC)c1OC,-20.1% (inactive)
11,CCOC(=O)c1cccc(NC(=O)C(Cc2ccccc2)NS(=O)(=O)c2cccc3nsnc23)c1 (stereo unspecified),-3.2% (inactive)
12,O=C(c1ccc(Br)cc1)N(Cc1cccs1)c1ccc(F)cc1,-5.47% (inactive)
13,Cc1nnc(N2CCC(C(=O)Nc3ccc(F)cc3)CC2)c2nn(-c3ccc(Cl)cc3)c(C)c12,-3.69% (inactive)
14,CCC(=O)N1CCN=C1SCc1ccc(F)cc1,-8.09% (inactive)
15,COc1ccc(-c2c(C)nn3c(N4CCC(C(=O)NCCC(C)C)CC4)cc(C)nc23)cc1OC,-5.31% (inactive)
16,Cn1c(SCc2ccc(F)cc2)nnc1-c1ccncc1,5.13% (inactive)
17,Cc1ccc(C(=O)NC2CCN(C#N)CC2)cc1,-16% (inactive)
18,Cc1ccc(C)c(Cn2c(CCCNC(=O)C3CCCCC3)nc3ccccc32)c1,-4.99% (inactive)
